Records with an inconclusive call do not appear. Where a call stands in place of a potency, no number is given. Calls of active or inactive are those of the source. Unless noted, calls follow the shape of the dose curve; as a rule, active = well fitted curve in the direction sought with a large enough effect in the repeat runs; inconclusive = weak or mixed curves; inactive = no such curve, though single readings can be large; an effect the other way counts as inactive or inconclusive.
Key:
[1] = qHTS assay for small molecules that induce genotoxicity in human embryonic kidney cells expressing luciferase-tagged ATAD5 (AID 651632); conditions: HEK293T ATAD5-luciferase induction, 16 h; series mostly up to 83.3 µM; also: nearly all actives have a fitted effect of over 15% in size
In short: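 Cells were seeded at 2,000 per well, dosed with compound, and incubated 16 hr at 37C in 5% CO2. Luciferase activity was then quantified after a 30 min room-temperature incubation with Amplite.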

[2] = qHTS assay for small molecule agonists of the p53 signaling pathway - cell viability (AID 651633; calls by dose curve; also: nearly all actives have a fitted effect of over 30% in size; also: potency is read from the fitted curve at half-maximal effect); conditions: p53RE-bla HCT-116 viability, ATP luminescence, 16 h; series mostly up to 83.3 µM
In short: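 p53RE-bla cells, seeded at 4,000 per well and rested 5 h at 37 C/5% CO2, received compounds in DMSO for 16 h at 37 C. CellTiter-Glo was then added, and luminescence was read after 30 min at room temperature to gauge cytotoxicity.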

[3] = qHTS assay for small molecules that induce genotoxicity in human embryonic kidney cells expressing luciferase-tagged ATAD5 - cell viability (AID 651634; calls by dose curve; also: nearly all actives have a fitted effect of over 25% in size); conditions: HEK293T ATAD5-luc cells viability, CellTiter-Fluor, 15.5 h; series mostly up to 83.3 µM
In short: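 Cells (HEK293T, luciferase-tagged ATAD5) are seeded at 2,000 per well, dosed with compound or DMSO vehicle, and incubated 15.5 hr at 37C and 5% CO2. CellTiter-Fluor is added for 30 min before fluorescence is measured.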

[4] = qHTS assay to test for compound auto fluorescence at 590 nm (red) in HepG2 cells (AID 720674); conditions: HepG2 autofluorescence, red 540/590 nm, 1 h; series mostly up to 46 µM
In short: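 Compound auto-fluorescence is scored relative to Rose Bengal sodium, measured at 540/590 nm in live HepG2 cultures after 1 hr compound contact (37 C, 5% CO2).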

[5] = qHTS assay to test for compound auto fluorescence at 460 nm (blue) in HEK293 cells (AID 720678); conditions: blue autofluorescence 405/460 nm; series mostly up to 46 µM
In short: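 HEK293 cells (2,000 per well, medium with 10% dialyzed FBS) attached for 4-5 hr at 37C, then received compound and stood overnight at 37C, 5% CO2. Blue fluorescence was read at Ex/Em 405/460 nm and expressed relative to triamterene.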

[6] = qHTS assay to test for compound auto fluorescence at 535 nm (green) in HEK293 cells (AID 720680); conditions: green autofluorescence 485/535 nm; series mostly up to 46 µM
[7] = qHTS assay to test for compound auto fluorescence at 535 nm (green) in HEK293 cell free culture (AID 720682); conditions: cell-free medium, green autofluorescence 485/535 nm; series mostly up to 46 µM
In short: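 Each library compound, or DMSO control, is added by pintool to medium alone, comprising DMEM and 10% FBS. Emission at 535 nm following 485 nm excitation is quantified against fluorescein.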

[8] = qHTS assay to test for compound auto fluorescence at 590 nm (red) in HEK293 cell free culture (AID 720683); conditions: cell-free medium autofluorescence, Ex540/Em590 red; series mostly up to 46 µM
In short: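 Tox21 10K library compounds were pinned into cell-free DMEM with 10% FBS and fluorescence was read at excitation 540 nm. Activity is expressed as Rose Bengal sodium equivalency.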

[9] = qHTS assay to test for compound auto fluorescence at 460 nm (blue) in HepG2 cell free culture (AID 720685); conditions: Cell-free culture medium, blue autofluorescence 405/460 nm; series mostly up to 46 µM
In short: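 Cell-free plates of MEM plus 10% FBS received 23 nL compound or DMSO vehicle; blue-channel (405/460 nm) intensity scored against triamterene as reference fluorophore.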

[10] = qHTS assay to test for compound auto fluorescence at 460 nm (blue) in HepG2 cells (AID 720687); conditions: autofluorescence 405/460 nm, 1 h; series mostly up to 46 µM
In short: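 Cells (2,000/well in MEM with 10% FBS) attached overnight at 37 C, then were exposed to compound or DMSO for 1 hr at 37 C, 5% CO2. Fluorescence read at Ex/Em 405/460 nm, expressed as triamterene-equivalent signal.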

[11] = qHTS assay for identifying genotoxic compounds that show differential cytotoxicity against isogenic chicken DT40 cell lines with known DNA damage response pathways - wild type cell line (AID 743012); conditions: DT40 wild type chicken cells viability, CellTiter-Glo, 40 h; series mostly up to 68.4 µM; also: nearly all actives have a fitted effect of over 60% in size; also: potency is read from the fitted curve at half-maximal effect
In short: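 Cytotoxicity in repair-proficient parental chicken DT40 cells serves as the comparator for Rad54/Ku70- and Rev3-deficient lines. Cells were exposed to compounds for 40 h at 37 C/5% CO2, and ATP-based luminescence (CellTiter-Glo) measured viability.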

[12] = qHTS assay to identify small molecule antagonists of the androgen receptor (AR) signaling pathway - cell viability counter screen (AID 743033; also: nearly all actives have a fitted effect of over 45% in size); conditions: AR-bla HEK293 viability, CellTiter-Glo luminescence, 16 h; series mostly up to 58.5 µM
[13] = qHTS assay to identify small molecule antagonists of the estrogen receptor alpha (ER-alpha) signaling pathway - cell viability counter screen (AID 743074; calls by dose curve;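 also: HEK293 cells carrying ER-alpha-UAS-bla reporter stimulated with 17beta-estradiol; nearly all actives have a fitted effect of over 45% in size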); conditions: ERalpha-bla HEK293 viability, CellTiter-Glo luminescence, 18 h; series mostly up to 69.4 µM
[14] = qHTS assay to identify small molecule antagonists of the estrogen receptor alpha (ER-alpha) signaling pathway using the BG1 cell line - cell viability counter screen (AID 743081); conditions: BG1Luc4E2 viability, CellTiter-Fluor, 22 h; series mostly up to 70.3 µM;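 also: compound given together with 17beta-estradiol as the ER stimulus; nearly all actives have a fitted effect of over 45% in size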
[15] = qHTS assay to identify aromatase inhibitors - cell viability counter screen (AID 743084); conditions: MCF-7 aro ERE viability, CellTiter-Fluor, 24 h; series mostly up to 70.3 µM;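 also: cells stimulated with testosterone during compound exposure; nearly all actives have a fitted effect of over 55% in size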
[16] = qHTS assay to identify small molecule that activate the aryl hydrocarbon receptor (AhR) signaling pathway - cell viability counter screen (AID 743086); conditions: HepG2-AhR-luc viability, CellTiter-Fluor, 24 h; series mostly up to 70.3 µM;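 also: HepG2 liver cells carrying the AhR DRE luciferase reporter; nearly all actives have a fitted effect of over 45% in size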
In short: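 HepG2-AhR-luc (HG2L7.5c1) cells, 4000/well, were preincubated 5 h at 37C, exposed to compound in qHTS format for 24 hr at 37C, then given CellTiter-Fluor for 30 min; viability was read as fluorescence in the reporter wells.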

[17] = qHTS assay to identify small molecule phospholipidosis (PLD) inducers (AID 1259344; active = well fitted curve in the direction sought with a large enough effect; an effect the other way counts as inactive or inconclusive); conditions: HepG2 phospholipidosis, LipidTOX Red imaging, 24 h; series mostly up to 38.3 µM
In short: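 Cells (HepG2, 900 per well) attach for 4 h, receive LipidTOX Red and compound together, incubate 24 h at 37 C, are fixed 30 min with paraformaldehyde/Hoechst, then imaged at one site per well.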

[18] = qHTS assay for small molecule disruptors of the mitochondrial membrane potential - cell viability (AID 720634; calls by dose curve;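 also: human HepG2 liver cancer cells; nearly all actives have a fitted effect of over 20% in size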); conditions: HepG2 viability, ATP luminescence (CellTiter-Glo), 1 h; series mostly up to 83.2 µM
In short: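 Cytotoxicity was measured by ATP quantitation in HepG2 wells that had first been treated with compound for 1 hr and stained with m-MPI dye; CellTiter-Glo incubation was 30 min at room temperature.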

[19] = tested on: thyroid hormone receptor (rat, GH3 cells); test: qHTS assay to identify small molecule agonists of the thyroid receptor (TR) signaling pathway (AID 743066; calls by dose curve); conditions: GH3.TRE-Luc cells, TR agonist luciferase, 24 h; series mostly up to 83.9 µM
[20] = molecular target: Aromatase (Homo sapiens) (UniProt P11511); test: qHTS assay to identify aromatase inhibitors (AID 743083); conditions: MCF-7 aro ERE, testosterone-driven ERE luciferase, 24 h; series mostly up to 70.3 µM; also: nearly all actives have a fitted effect of over 55% in size
Aromatase (Homo sapiens), sequence (P11511 whole entry, looked up): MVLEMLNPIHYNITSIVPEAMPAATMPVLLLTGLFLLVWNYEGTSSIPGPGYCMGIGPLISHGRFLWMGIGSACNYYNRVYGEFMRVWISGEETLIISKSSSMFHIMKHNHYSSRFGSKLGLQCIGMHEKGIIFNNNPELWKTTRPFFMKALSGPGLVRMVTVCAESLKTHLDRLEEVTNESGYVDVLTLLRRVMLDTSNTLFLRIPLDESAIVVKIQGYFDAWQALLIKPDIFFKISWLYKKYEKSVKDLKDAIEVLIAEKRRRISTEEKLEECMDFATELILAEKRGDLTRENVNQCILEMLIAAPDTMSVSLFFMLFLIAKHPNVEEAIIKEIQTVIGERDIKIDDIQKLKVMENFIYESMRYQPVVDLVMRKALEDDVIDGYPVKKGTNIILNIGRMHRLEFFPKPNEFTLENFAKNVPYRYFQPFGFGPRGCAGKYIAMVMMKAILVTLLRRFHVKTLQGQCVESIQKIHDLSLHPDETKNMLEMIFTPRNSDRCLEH

Compound	Potency [1]	Potency [2]	Potency [3]	outcome [4]	Potency [5]	Potency [6]	Potency [7]	outcome [8]	Potency [9]	Potency [10]	Potency [11]	Potency [12]	Potency [13]	Potency [14]	Potency [15]	Potency [16]	Potency [17]	Potency [18]	Potency [19]	Potency [20]
CCCCCc1cc(O)c2c(c1)OC(C)(C)[C@@H]1CCC(C)=C[C@@H]21	inactive	23.7 µM (active)	inactive	inactive	inactive	inactive	inactive	inactive	inactive	inactive	9.44 µM (active)	inactive	inactive	inactive	inactive	inactive	inactive			
C=C[C@H]1CN2CC[C@H]1C[C@@H]2[C@@H](O)c1ccnc2ccccc12	inactive		inactive	inactive	inactive	inactive	inactive	inactive	inactive	inactive			inactive	inactive	inactive	inactive	inactive	inactive	inactive	inactive
Cc1cc(C)cc(C(=O)OC2C[C@H]3CC[C@@H](C2)N3C)c1 (some centres undefined)	inactive	inactive	inactive	inactive	inactive	inactive	inactive	inactive	inactive	inactive	2.98 µM (active)	inactive	inactive	inactive	inactive		inactive	inactive	inactive	inactive
C[C@]12CCC(=O)C=C1C=C[C@@H]1[C@@H]2CC[C@@]2(C)[C@H]1CC[C@@]2(O)CCC(=O)O	inactive	inactive	inactive	inactive	inactive	inactive	inactive	inactive	inactive	inactive		inactive		inactive	inactive	inactive	inactive	inactive	inactive	inactive
CN1CCCC(=C(c2cccs2)c2cccs2)C1	inactive	inactive	inactive	inactive	inactive	inactive	inactive	inactive	inactive	inactive		inactive	inactive	inactive	inactive	inactive	inactive	inactive	inactive	inactive
CN(C)[C@H](Cc1ccccc1)c1ccccc1	inactive		inactive	inactive	inactive	inactive	inactive	inactive	inactive	inactive	inactive	inactive	inactive	inactive	inactive	inactive	inactive	inactive	inactive	inactive
CN1c2ccccc2C(NCCCCCCC(=O)O)c2ccc(Cl)cc2S1(=O)=O (centres undefined)	inactive	inactive	inactive	inactive	inactive	inactive	inactive	inactive	inactive	inactive		inactive	inactive	inactive	inactive	inactive	inactive	inactive	inactive	inactive
CNC1(c2ccccc2Cl)CCCCC1=O (centres undefined)	inactive	inactive	inactive	inactive	inactive	inactive	inactive	inactive	inactive	inactive	inactive	inactive	inactive	inactive	inactive	inactive	inactive	inactive	inactive	inactive
CNC(=O)Oc1ccccc1C(=O)Nc1ccccc1	inactive	inactive	inactive	inactive	inactive	inactive	inactive	inactive	inactive	inactive	29.8 µM (active)	inactive	inactive	inactive	inactive	inactive	inactive		inactive	inactive
CN(C)CCCCCCN(C)C (tested in a mixture with another compound)		inactive	inactive	inactive	inactive	inactive	inactive	inactive	inactive	inactive	inactive	inactive		inactive	inactive	inactive	inactive	inactive	inactive	inactive
C=CCC1(C(C)CCC)C(=O)N=C(S)NC1=O (centres undefined)	inactive	inactive	inactive	inactive	inactive	inactive	inactive	inactive	inactive	inactive	inactive	inactive	inactive	inactive	inactive	inactive	inactive	inactive	inactive	inactive
C[C@@H](CO)NC(=O)[C@@H]1C=C2c3cccc4[nH]cc(c34)C[C@H]2N(C)C1	inactive	inactive	inactive	inactive	inactive	inactive	inactive	inactive	inactive	inactive	inactive	inactive	inactive	inactive	inactive		inactive	inactive	inactive	inactive
CCN1C[C@]2(COC)[C@H](O)C[C@H](OC)[C@@]34[C@@H]5C[C@@]6(O)[C@H](OC(=O)c7ccccc7)[C@@H]5[C@@](OC(C)=O)([C@@H]([C@H](OC)[C@H]23)[C@@H]14)[C@@H](O)[C@@H]6OC	inactive	inactive	inactive	inactive	inactive	inactive	inactive	inactive	inactive	inactive	inactive	inactive	inactive	inactive	inactive	inactive	inactive	inactive	inactive	inactive

From PubChem BioAssay (Tox21)
